We go through 40 molecules from PMC7826789 (International Journal of Molecular Sciences, 2021).
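Also: KINOMEscan scanMAX binding as percent activity remaining versus control; lower means stronger binding.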

The test system of the first test is NEK10. To be noted: Compound Concentration (nM):1000.
For the molecule `Cl.O=C(O[C@H]1CN[C@H](C#Cc2cc3ncnc(Nc4ccc5c(cnn5Cc5ccccc5)c4)c3s2)C1)N1CCOCC1` [GSK200398A], the “Percent Control” value turned out to be 96%.

As for `COc1cc(C)c(N(C)C(=O)CN(C)C)cc1Nc1nc(Nc2cccc(F)c2C(N)=O)c2cc[nH]c2n1` [GSK2219385], the “Percent Control” value is reported as 52%.

`Nc1ncnc2occ(-c3ccc(NC(=O)Nc4cc(C(F)(F)F)ccc4F)cc3)c12` [GW770249X]: the “Percent Control” value was found to be 100%.

As for `COc1cc(/C=N/Nc2ncnc3[nH]ncc23)ccc1O` [GW578748X], the “Percent Control” value was 100%.

In the case of `C[C@@H](Oc1cc(-n2cnc3ccc(OC4CCN(C)CC4)cc32)sc1C(N)=O)c1ccccc1Cl` [GSK579289A], the “Percent Control” value was 92%.

As for `COc1ccc2c(-c3ccnc(Nc4cccc(OC(F)(F)F)c4)n3)cnn2n1` [GW810372X], the “Percent Control” value is reported as 100%.

Take `CN(C)c1cc2c(Nc3ccc4c(cnn4Cc4ccccc4)c3)ncnc2cn1` [GW282974X]: the “Percent Control” value is recorded as 89%.

The test system of the next test is NEK11. The settings on record: Compound Concentration (nM):1000.
Regarding `CCn1c(-c2nonc2N)nc2c(C#CC(C)(C)O)nc(OCCNC)cc21.Cl` [GSK949675], the “Percent Control” value came to 100%.

For `Cl.O=S1CCN(Cc2ccc(-c3ccc4ncnc(Nc5ccc(OCc6ccccc6)c(F)c5)c4c3)o2)CC1` [GW576924A], the “Percent Control” value is listed as 100%.

For `CCS(=O)(=O)c1ccc(OC)c(Nc2ncc(-c3cccc(OC)c3)o2)c1` [GW580509X], the “Percent Control” value is 100%.

On to `Cl.c1ccc(Cc2nc3ccc(Nc4ncnc5ccccc45)cc3[nH]2)cc1` [GR269666A], for which the “Percent Control” value was 100%.

Take `NS(=O)(=O)c1ccc(N/N=C2\C(=O)Nc3ccc(C(=O)NCCc4c[nH]cn4)cc32)cc1` [GW300660X]: the “Percent Control” value worked out at 100%.

Regarding `C/C(Nc1ccc(S(N)(=O)=O)cc1)=C1/C(=O)Nc2ccccc21` [GW335962X], the “Percent Control” value was 100%.

As for `COc1ccccc1-c1cc(/C=C2\C(=O)Nc3ncc(Br)cc32)cc(Br)c1O` [GW442130X], the “Percent Control” value is reported as 100%.

With `NS(=O)(=O)c1ccc(N/N=C2\C(=O)Nc3ccc(-c4cnco4)cc32)cc1` [GW276655], the “Percent Control” value stood at 93%.

Turning to `CN(C)CCNC(=O)Nc1ccc(N(C)c2ccnc(Nc3ccc(CS(C)(=O)=O)cc3)n2)cc1.Cl` [GW830900A], the “Percent Control” value was 100%.

Regarding `COc1ccc2[nH]c3c4[nH]c5ccc(OC)cc5c4c4c(c3c2c1)C(=O)NC4=O` [GW296115X], the “Percent Control” value turned out to be 100%.

For the molecule `COc1cc2ncnc(Nc3ccc4c(cnn4Cc4ccccc4)c3)c2cc1OC.Cl` [GW282449A], the “Percent Control” value was determined as 100%.

In the case of `NS(=O)(=O)c1ccc(N/N=C2\C(=O)Nc3ccc(Cl)cc32)cc1` [GW280670X], the “Percent Control” value came to 100%.

In the case of `CN1CCN(C(=O)c2ccc(NC(=O)Nc3ccc(N(C)c4ccnc(Nc5ccc(CS(C)(=O)=O)cc5)n4)cc3)cc2)CC1.Cl` [GW830263A], the “Percent Control” value came out at 100%.

Turning to `COC(=O)Nc1nc2ccc(Oc3ccc(NC(=O)Nc4cc(C(F)(F)F)ccc4F)cc3)cc2s1.Cl` [GW693917A], the “Percent Control” value came to 100%.

As for `COc1ccc2cc(-c3c(-c4ccncc4)nc(-c4ccc(S(C)(=O)=O)cc4C)n3C)ccc2c1` [SB-633825], the “Percent Control” value is on record as 90%.

Take `COc1cc(C=NNc2ncnc3c2cnn3-c2ccccc2)ccc1O` [GW513184X]: the “Percent Control” value is given as 100%.

With `COc1cccc(-n2ncc3c(N/N=C/c4ccncc4)ncnc32)c1` [GW784752X], the “Percent Control” value is reported as 100%.

For `COc1cc(N2CCN(C(C)C)CC2)ccc1Nc1nc(Nc2ccc(F)cc2C(=O)NC[C@@H](O)CO)c2cc[nH]c2n1` [GSK1392956A], the “Percent Control” value is 100%.

As to `CC(C)COC(=O)c1ccc2c(c1)/C(=C/Nc1ccc(S(N)(=O)=O)cc1)C(=O)N2` [GW416981X], the “Percent Control” value came out at 100%.

Turning to `CC1=C(C(=O)Nc2ccc3[nH]ncc3c2)C(c2ccc3ccccc3c2)CC(=O)N1` (centres unmarked) [GSK270822A], the “Percent Control” value is given as 81%.

In the case of `NS(=O)(=O)c1ccc(Nc2ncc(-c3ccccc3)o2)cc1` [GW572399X], the “Percent Control” value was 100%.

Regarding `CC1=C(C(=O)Nc2ccc3[nH]ncc3c2)C(c2ccc(Cl)c(Cl)c2)CC(=O)N1` (centres unmarked) [GSK299115A], the “Percent Control” value is reported as 86%.

Turning to `NS(=O)(=O)c1ccc(N/N=C2\C(=O)Nc3ccc(C(=O)NCc4ccncc4)cc32)cc1` [GW300657X], the “Percent Control” value was determined as 40%.

With `CCc1ccc(Oc2nccc(-c3c(-c4ccc(F)cc4)ncn3C3CCNCC3)n2)cc1` [SB-242719], the “Percent Control” value is 100%.

`Cl.O=C(Nc1ccc(Oc2ccc3[nH]c(NC(=O)c4ccccc4)nc3c2)cc1)Nc1cc(C(F)(F)F)ccc1F` [GW709042A]: the “Percent Control” value is on record as 100%.

Turning to `COc1cccc(-c2c[nH]c3c(N/N=C/c4ccncc4)ncnc23)c1` [GW814408X], the “Percent Control” value worked out at 100%.

For the molecule `CCS(=O)(=O)c1ccc(OC)c(Nc2ncc(-c3cccc(F)c3)o2)c1` [GW621970X], the “Percent Control” value is given as 93%.

Regarding `Cc1cc(O)cc(C)c1/C=C/c1cncc(C(N)=O)c1` [GW435821X], the “Percent Control” value is 100%.

`Cl.O=C(Nc1ccc(Oc2ccc3[nH]c(NC(=O)c4ccco4)nc3c2)cc1)Nc1cc(C(F)(F)F)ccc1F` [GW683134A]: the “Percent Control” value was determined as 100%.

For the molecule `O=C(Nc1n[nH]c2nc(-c3ccc(O)cc3)c(Br)cc12)C1CC1` [SB-725317], the “Percent Control” value is on record as 100%.

`COc1cc2ncn(-c3cc(O[C@H](C)c4ccccc4Cl)c(C(N)=O)s3)c2cc1OC` [GSK237701A]: the “Percent Control” value came out at 78%.

With `COc1ccc(COc2ccc(Cc3cnc(N)nc3N)cc2OC)cc1` [GW632580X], the “Percent Control” value is reported as 100%.

As to `O=C1Nc2ccc(C(=O)c3ccco3)cc2C1=Cc1cc(Cl)c(O)c(Cl)c1` [GW406108X], the “Percent Control” value amounted to 100%.

On to `Cl.O=C(O[C@H]1CN[C@H](C#Cc2cc3ncnc(Nc4ccc5c(cnn5Cc5ccccc5)c4)c3s2)C1)N1CCOCC1` [GSK200398A], for which the “Percent Control” value was 100%.

For `COc1cc(C)c(N(C)C(=O)CN(C)C)cc1Nc1nc(Nc2cccc(F)c2C(N)=O)c2cc[nH]c2n1` [GSK2219385], the “Percent Control” value was 100%.

Consider `Nc1ncnc2occ(-c3ccc(NC(=O)Nc4cc(C(F)(F)F)ccc4F)cc3)c12` [GW770249X], for which the “Percent Control” value is listed as 100%.

With `COc1cc(/C=N/Nc2ncnc3[nH]ncc23)ccc1O` [GW578748X], the “Percent Control” value is on record as 28%.

As to `C[C@@H](Oc1cc(-n2cnc3ccc(OC4CCN(C)CC4)cc32)sc1C(N)=O)c1ccccc1Cl` [GSK579289A], the “Percent Control” value is 100%.

For `COc1ccc2c(-c3ccnc(Nc4cccc(OC(F)(F)F)c4)n3)cnn2n1` [GW810372X], the “Percent Control” value stood at 100%.

Consider `CN(C)c1cc2c(Nc3ccc4c(cnn4Cc4ccccc4)c3)ncnc2cn1` [GW282974X], for which the “Percent Control” value is reported as 100%.
